Hit rate of the full screen: of about 5,500 compounds, about 2,000 (36%) were called active. Roughly 18% stayed inconclusive and do not appear here. Rule as the data show it: active = normalized growth mostly below about 0.91 (no sharp cut-off); inconclusive = no clear call, values can overlap the other calls; inactive = mostly above about 0.92. Some of the results follow.
Test: chemical genetic growth profiling, strain panel (AID 1159580);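 also: tested at 20 µM; growth read once vehicle control cultures reached saturation at 30 °C; 1 = growth at the plate median or of vehicle wells; lower values mean less growth of the strain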
Conditions: S. cerevisiae deletion strains, growth OD

Measured: normalized growth

Cc1scc2c1N(C(=O)CN1CCN(C)CC1)c1ccccc1NC2=O
inactive: locus YAL013W, strain DEP1, stronger effect = lower value 0.967 | locus YAL021C, strain ccr4, stronger effect = lower value 0.984 | locus YAL026C, strain drs2, stronger effect = lower value 0.972 | locus YAL030W, strain snc1, stronger effect = lower value 0.939 | locus YAL040C, strain CLN3, stronger effect = lower value 0.985 | locus YBL061C, strain skt5, stronger effect = lower value 0.963 | locus YBR009C, strain hhf1, stronger effect = lower value 0.989 | locus YBR023C, strain chs3, stronger effect = lower value 0.947 | locus YBR171W, strain sec66, stronger effect = lower value 0.954 | locus YBR231C, strain swc5, stronger effect = lower value 0.972 | locus YBR279W, strain paf1, stronger effect = lower value 0.958 | locus YCL011C, strain gbp2, stronger effect = lower value 0.954 | locus YCL016C, strain dcc1, stronger effect = lower value 0.975 | locus YCL061C, strain MRC1 (second series), stronger effect = lower value 1 | locus YCL069W, strain vba3, stronger effect = lower value 0.971 | locus YCR088W, strain abp1, stronger effect = lower value 0.969 | locus YDL005C, strain med2, stronger effect = lower value 0.956 | locus YDL040C, strain nat1, stronger effect = lower value 0.967 | locus YDR001C, strain nth1, stronger effect = lower value 0.948 | locus YDR069C, strain doa4, stronger effect = lower value 0.922 | locus YDR137W, strain rgp1, stronger effect = lower value 0.941 | locus YDR150W, strain NUM1, stronger effect = lower value 0.998 | locus YDR159W, strain sac3, stronger effect = lower value 0.94 | locus YDR195W, strain ref2 0.899 | locus YDR297W, strain sur2, stronger effect = lower value 0.974 | locus YDR334W, strain swr1, stronger effect = lower value 0.943 | locus YDR335W, strain msn5, stronger effect = lower value 0.955 | locus YDR363W, strain ESC2, stronger effect = lower value 0.984 | locus YDR392W, strain spt3, stronger effect = lower value 1.01 | locus YEL003W, strain gim4, stronger effect = lower value 0.976 | locus YEL037C, strain rad23, stronger effect = lower value 0.957 | locus YEL061C, strain CIN8 (second series), stronger effect = lower value 0.96 | locus YER002W, strain NOP16, stronger effect = lower value 1 | locus YER015W, strain faa2, stronger effect = lower value 0.974 | locus YER016W, strain bim1, stronger effect = lower value 0.967 | locus YER111C, strain swi4, stronger effect = lower value 0.965 | locus YER155C, strain BEM2 (second series), stronger effect = lower value 0.939 | locus YFR010W, strain ubp6, stronger effect = lower value 0.95 | locus YGL167C, strain pmr1, stronger effect = lower value 0.943 | locus YGL173C, strain kem1, stronger effect = lower value 0.978 | locus YGL227W, strain vid30, stronger effect = lower value 0.947 | locus YGL240W, strain doc1, stronger effect = lower value 0.966 | locus YGL253W, strain hxk2, stronger effect = lower value 0.965 | locus YGR078C, strain PAC10, stronger effect = lower value 0.996 | locus YHR013C, strain ard1, stronger effect = lower value 0.967 | locus YHR027C, strain rpn1, stronger effect = lower value 0.966 | locus YHR030C, strain SLT2, stronger effect = lower value 1.08 | locus YHR079C, strain IRE1, stronger effect = lower value 1.1 | locus YHR142W, strain chs7, stronger effect = lower value 0.942 | locus YJL092W, strain hpr5, stronger effect = lower value 0.965 | locus YJL095W, strain BCK1 (second series), stronger effect = lower value 0.96 | locus YJL095W, strain BCK1, stronger effect = lower value 1.11 | locus YJL115W, strain asf1, stronger effect = lower value 0.952 | locus YJL129C, strain trk1, stronger effect = lower value 0.948 | locus YJL154C, strain vps35, stronger effect = lower value 0.961 | locus YJL164C, strain tpk1, stronger effect = lower value 0.995 | locus YJL166W, strain qcr8, stronger effect = lower value 0.949 | locus YJL187C, strain SWE1, stronger effect = lower value 0.968 | locus YJR066W, strain TOR1, stronger effect = lower value 0.962 | locus YJR075W, strain HOC1, stronger effect = lower value 0.979 | locus YKL160W, strain elf1, stronger effect = lower value 0.981 | locus YKR026C, strain gcn3, stronger effect = lower value 0.96 | locus YKR091W, strain srl3, stronger effect = lower value 0.977 | locus YLL001W, strain dnm1, stronger effect = lower value 0.968 | locus YLL026W, stronger effect = lower value 0.949 | locus YLL041C, strain sdh2, stronger effect = lower value 0.968 | locus YLR027C, strain aat2, stronger effect = lower value 0.977 | locus YLR113W, strain HOG1, stronger effect = lower value 0.977 | locus YLR221C, strain rsa3, stronger effect = lower value 0.995 | locus YLR258W, strain gsy2, stronger effect = lower value 0.963 | locus YLR262C, strain YPT6 (second series), stronger effect = lower value 0.962 | locus YLR320W, strain mms22, stronger effect = lower value 1 | locus YLR342W, strain FKS1, stronger effect = lower value 0.98 | locus YLR357W, strain rsc2, stronger effect = lower value 0.948 | locus YLR370C, strain arc18, stronger effect = lower value 0.945 | locus YLR384C, strain iki3, stronger effect = lower value 0.962 | locus YML120C, strain ndi1, stronger effect = lower value 0.964 | locus YMR058W, strain fet3, stronger effect = lower value 0.952 | locus YMR125W, strain sto1, stronger effect = lower value 0.948 | locus YMR129W, stronger effect = lower value 0.982 | locus YMR205C, strain PFK2, stronger effect = lower value 0.967 | locus YMR231W, strain pep5, stronger effect = lower value 0.972 | locus YMR263W, strain SAP30, stronger effect = lower value 0.989 | locus YMR307W, strain GAS1, stronger effect = lower value 0.981 | locus YNL071W, strain lat1, stronger effect = lower value 0.979 | locus YNL153C, strain GIM3, stronger effect = lower value 1 | locus YNL175C, strain NOP13, stronger effect = lower value 1.02 | locus YNL183C, strain NPR1, stronger effect = lower value 0.938 | locus YNL197C, strain WHI3, stronger effect = lower value 0.979 | locus YNL209W, strain ssb2, stronger effect = lower value 0.973 | locus YNL224C, strain SQS1, stronger effect = lower value 1.02 | locus YNL248C, strain rpa49, stronger effect = lower value 0.964 | locus YNL322C, strain KRE1 (second series), stronger effect = lower value 0.967 | locus YNL322C, strain KRE1, stronger effect = lower value 0.972 | locus YNR049C, strain mso1, stronger effect = lower value 0.962 | locus YOR001W, strain rrp6, stronger effect = lower value 0.972 | locus YOR070C, strain gyp1, stronger effect = lower value 0.984 | locus YOR080W, strain dia2, stronger effect = lower value 0.958 | locus YOR083W, strain WHI5 (second series), stronger effect = lower value 0.995 | locus YOR083W, strain WHI5, stronger effect = lower value 0.982 | locus YOR106W, strain vam3, stronger effect = lower value 0.948 | locus YOR231W, strain MKK1, stronger effect = lower value 1.05 | locus YOR265W, strain rbl2, stronger effect = lower value 0.965 | locus YOR270C, strain vph1, stronger effect = lower value 0.866 | locus YOR290C, strain snf2, stronger effect = lower value 0.974 | locus YPL051W, strain arl3, stronger effect = lower value 0.985 | locus YPL055C, strain LGE1, stronger effect = lower value 0.962 | locus YPL078C, strain atp4, stronger effect = lower value 0.957 | locus YPL106C, strain sse1, stronger effect = lower value 0.936 | locus YPL240C, strain hsp82, stronger effect = lower value 0.979 | locus YPL241C, strain CIN2, stronger effect = lower value 1 | locus YPL256C, strain CLN2, stronger effect = lower value 1.1
